Measured values: ChEMBL document CHEMBL1961873, “Compounds: GSK PKIS; Assays: Nanosyn kinase panel” (2012)

Key:
[1] = biological target: Dual specificity protein kinase CLK3 (Homo sapiens) (UniProt P49761); conditions: at 1 µM;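 also: each value is the mean inhibition of CLK3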
[2] = biological target: Dual specificity tyrosine-phosphorylation-regulated kinase 1A (Homo sapiens) (UniProt Q13627); conditions: at 0.1 µM
[3] = biological target: Dual specificity tyrosine-phosphorylation-regulated kinase 1A (Homo sapiens) (UniProt Q13627); conditions: at 1 µM
[4] = biological target: Dual specificity tyrosine-phosphorylation-regulated kinase 1B (Homo sapiens) (UniProt Q9Y463); conditions: at 0.1 µM
[5] = biological target: Dual specificity tyrosine-phosphorylation-regulated kinase 1B (Homo sapiens) (UniProt Q9Y463); conditions: at 1 µM
[6] = biological target: T1, Dual specificity tyrosine-phosphorylation-regulated kinase 2 (Homo sapiens) (UniProt Q92630); conditions: at 0.1 µM
T1 sequence (whole entry): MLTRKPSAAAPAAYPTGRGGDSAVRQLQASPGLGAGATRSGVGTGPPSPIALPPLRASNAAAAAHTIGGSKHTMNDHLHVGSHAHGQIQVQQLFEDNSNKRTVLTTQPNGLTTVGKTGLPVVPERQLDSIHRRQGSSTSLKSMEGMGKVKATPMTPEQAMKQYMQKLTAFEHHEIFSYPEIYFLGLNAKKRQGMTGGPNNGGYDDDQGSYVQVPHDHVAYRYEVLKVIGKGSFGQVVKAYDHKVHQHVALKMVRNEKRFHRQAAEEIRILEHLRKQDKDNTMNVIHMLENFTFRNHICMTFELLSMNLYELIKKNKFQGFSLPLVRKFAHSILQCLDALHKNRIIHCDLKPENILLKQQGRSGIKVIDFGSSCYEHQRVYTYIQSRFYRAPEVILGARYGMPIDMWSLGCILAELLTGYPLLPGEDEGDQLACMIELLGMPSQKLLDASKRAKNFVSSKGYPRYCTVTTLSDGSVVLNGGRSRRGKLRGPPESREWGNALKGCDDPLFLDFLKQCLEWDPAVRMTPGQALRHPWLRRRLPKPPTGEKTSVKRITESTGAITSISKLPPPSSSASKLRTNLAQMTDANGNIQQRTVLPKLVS

[7] = biological target: T1, Dual specificity tyrosine-phosphorylation-regulated kinase 2 (Homo sapiens); conditions: at 1 µM
[8] = biological target: Glycogen synthase kinase-3 alpha (Homo sapiens) (UniProt P49840); conditions: at 0.1 µM
[9] = biological target: Glycogen synthase kinase-3 alpha (Homo sapiens) (UniProt P49840); conditions: at 1 µM
[10] = biological target: Glycogen synthase kinase-3 beta (Homo sapiens) (UniProt P49841); conditions: at 0.1 µM
[11] = biological target: Glycogen synthase kinase-3 beta (Homo sapiens) (UniProt P49841); conditions: at 1 µM
[12] = biological target: Homeodomain-interacting protein kinase 1 (Homo sapiens) (UniProt Q86Z02); conditions: at 0.1 µM
[13] = biological target: Homeodomain-interacting protein kinase 1 (Homo sapiens) (UniProt Q86Z02); conditions: at 1 µM
[14] = biological target: T2, Homeodomain-interacting protein kinase 4 (Homo sapiens) (UniProt Q8NE63); conditions: at 0.1 µM
T2 sequence (whole entry): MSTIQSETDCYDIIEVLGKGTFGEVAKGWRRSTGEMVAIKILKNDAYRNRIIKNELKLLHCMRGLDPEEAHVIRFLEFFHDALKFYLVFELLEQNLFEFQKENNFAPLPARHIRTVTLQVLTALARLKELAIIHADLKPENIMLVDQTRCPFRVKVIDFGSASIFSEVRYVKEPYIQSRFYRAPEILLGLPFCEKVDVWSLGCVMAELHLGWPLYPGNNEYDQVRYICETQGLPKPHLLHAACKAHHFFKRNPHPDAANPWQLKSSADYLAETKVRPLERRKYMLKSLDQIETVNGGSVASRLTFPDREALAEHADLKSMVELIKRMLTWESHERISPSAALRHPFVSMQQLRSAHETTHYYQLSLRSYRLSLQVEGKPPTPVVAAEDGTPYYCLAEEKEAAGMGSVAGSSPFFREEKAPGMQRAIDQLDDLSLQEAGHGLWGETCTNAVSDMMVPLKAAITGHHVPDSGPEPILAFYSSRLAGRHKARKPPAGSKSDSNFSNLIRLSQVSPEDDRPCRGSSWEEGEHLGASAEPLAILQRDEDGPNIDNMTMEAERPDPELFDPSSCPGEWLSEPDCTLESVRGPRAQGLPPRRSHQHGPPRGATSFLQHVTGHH

[15] = biological target: T2, Homeodomain-interacting protein kinase 4 (Homo sapiens); conditions: at 1 µM
[16] = biological target: Mitogen-activated protein kinase 9 (Homo sapiens) (UniProt P45984); conditions: at 0.1 µM
[17] = biological target: Mitogen-activated protein kinase 9 (Homo sapiens) (UniProt P45984); conditions: at 1 µM
[18] = biological target: Mitogen-activated protein kinase 1 (Homo sapiens) (UniProt P28482); conditions: at 0.1 µM
[19] = biological target: Mitogen-activated protein kinase 1 (Homo sapiens) (UniProt P28482); conditions: at 1 µM
[20] = biological target: Mitogen-activated protein kinase 3 (Homo sapiens) (UniProt P27361); conditions: at 0.1 µM;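 also: each value is a mean inhibition figure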
Chain of Mitogen-activated protein kinase 3 (Homo sapiens) (P27361 whole entry): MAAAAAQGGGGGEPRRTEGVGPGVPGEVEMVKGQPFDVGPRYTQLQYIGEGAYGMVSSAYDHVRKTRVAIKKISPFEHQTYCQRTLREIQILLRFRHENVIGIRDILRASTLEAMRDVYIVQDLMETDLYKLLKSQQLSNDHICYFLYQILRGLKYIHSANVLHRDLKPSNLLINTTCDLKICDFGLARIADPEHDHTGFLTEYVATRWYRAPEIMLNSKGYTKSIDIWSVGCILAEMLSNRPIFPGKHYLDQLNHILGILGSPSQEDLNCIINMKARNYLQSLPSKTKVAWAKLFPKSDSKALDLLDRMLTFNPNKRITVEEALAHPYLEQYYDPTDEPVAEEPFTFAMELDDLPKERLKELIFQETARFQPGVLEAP

Chain of Dual specificity protein kinase CLK3 (Homo sapiens) (P49761 whole entry, looked up): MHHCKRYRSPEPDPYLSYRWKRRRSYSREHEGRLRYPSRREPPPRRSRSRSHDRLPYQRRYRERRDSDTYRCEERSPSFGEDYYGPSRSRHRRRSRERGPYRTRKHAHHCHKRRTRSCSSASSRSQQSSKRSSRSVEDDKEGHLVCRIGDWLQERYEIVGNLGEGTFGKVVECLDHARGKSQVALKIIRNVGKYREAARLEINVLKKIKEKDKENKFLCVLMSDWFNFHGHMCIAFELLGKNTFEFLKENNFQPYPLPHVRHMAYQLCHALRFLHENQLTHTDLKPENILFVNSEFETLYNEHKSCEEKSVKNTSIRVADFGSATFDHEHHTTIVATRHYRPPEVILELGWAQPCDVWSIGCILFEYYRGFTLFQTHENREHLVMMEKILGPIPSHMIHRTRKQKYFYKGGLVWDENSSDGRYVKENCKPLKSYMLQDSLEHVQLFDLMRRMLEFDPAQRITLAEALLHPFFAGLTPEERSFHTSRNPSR
Chain of Dual specificity tyrosine-phosphorylation-regulated kinase 1B (Homo sapiens) (Q9Y463 whole entry, looked up): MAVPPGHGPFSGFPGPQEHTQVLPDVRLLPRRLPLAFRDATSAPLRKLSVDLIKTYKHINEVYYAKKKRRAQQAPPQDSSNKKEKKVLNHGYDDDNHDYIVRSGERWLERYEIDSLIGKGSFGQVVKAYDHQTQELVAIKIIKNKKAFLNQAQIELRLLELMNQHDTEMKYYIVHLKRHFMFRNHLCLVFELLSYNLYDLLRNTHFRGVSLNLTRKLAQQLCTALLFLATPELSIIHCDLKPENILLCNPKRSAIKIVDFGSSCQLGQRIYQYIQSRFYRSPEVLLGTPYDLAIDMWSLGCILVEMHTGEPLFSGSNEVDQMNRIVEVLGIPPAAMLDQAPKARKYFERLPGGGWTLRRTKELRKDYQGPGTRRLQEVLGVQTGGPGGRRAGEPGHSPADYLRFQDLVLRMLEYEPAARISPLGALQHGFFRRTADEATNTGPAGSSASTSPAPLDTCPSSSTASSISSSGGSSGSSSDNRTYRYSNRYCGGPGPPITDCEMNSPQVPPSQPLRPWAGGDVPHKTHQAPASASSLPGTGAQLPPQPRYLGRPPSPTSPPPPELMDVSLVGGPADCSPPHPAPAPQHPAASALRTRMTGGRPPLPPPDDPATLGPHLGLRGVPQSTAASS
Chain of Mitogen-activated protein kinase 9 (Homo sapiens) (P45984 whole entry, looked up): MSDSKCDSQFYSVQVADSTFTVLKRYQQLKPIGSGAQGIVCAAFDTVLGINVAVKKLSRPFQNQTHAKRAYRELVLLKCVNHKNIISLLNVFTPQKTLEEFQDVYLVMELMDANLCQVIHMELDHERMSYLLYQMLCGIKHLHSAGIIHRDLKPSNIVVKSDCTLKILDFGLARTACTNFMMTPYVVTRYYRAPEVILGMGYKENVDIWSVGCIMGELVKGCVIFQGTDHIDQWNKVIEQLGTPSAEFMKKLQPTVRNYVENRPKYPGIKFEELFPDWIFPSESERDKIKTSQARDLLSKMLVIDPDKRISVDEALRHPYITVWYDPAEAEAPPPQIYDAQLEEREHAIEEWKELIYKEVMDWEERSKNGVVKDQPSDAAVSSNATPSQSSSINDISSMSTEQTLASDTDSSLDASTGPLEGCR
Chain of Glycogen synthase kinase-3 alpha (Homo sapiens) (P49840 2-483 limits assumed): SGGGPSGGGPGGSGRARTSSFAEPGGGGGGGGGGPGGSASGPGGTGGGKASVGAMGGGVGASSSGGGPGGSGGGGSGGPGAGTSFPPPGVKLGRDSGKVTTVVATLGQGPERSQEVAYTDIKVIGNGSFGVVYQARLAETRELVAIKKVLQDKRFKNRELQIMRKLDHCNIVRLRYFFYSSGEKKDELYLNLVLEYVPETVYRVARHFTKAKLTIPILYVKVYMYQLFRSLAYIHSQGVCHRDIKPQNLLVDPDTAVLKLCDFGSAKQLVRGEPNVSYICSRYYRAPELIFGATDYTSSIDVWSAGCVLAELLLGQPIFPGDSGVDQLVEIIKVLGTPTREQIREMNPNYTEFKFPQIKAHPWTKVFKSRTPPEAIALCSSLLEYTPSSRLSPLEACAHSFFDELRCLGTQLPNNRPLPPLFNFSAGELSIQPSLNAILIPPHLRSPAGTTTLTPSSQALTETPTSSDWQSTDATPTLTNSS
Chain of Homeodomain-interacting protein kinase 1 (Homo sapiens) (Q86Z02 whole entry, looked up): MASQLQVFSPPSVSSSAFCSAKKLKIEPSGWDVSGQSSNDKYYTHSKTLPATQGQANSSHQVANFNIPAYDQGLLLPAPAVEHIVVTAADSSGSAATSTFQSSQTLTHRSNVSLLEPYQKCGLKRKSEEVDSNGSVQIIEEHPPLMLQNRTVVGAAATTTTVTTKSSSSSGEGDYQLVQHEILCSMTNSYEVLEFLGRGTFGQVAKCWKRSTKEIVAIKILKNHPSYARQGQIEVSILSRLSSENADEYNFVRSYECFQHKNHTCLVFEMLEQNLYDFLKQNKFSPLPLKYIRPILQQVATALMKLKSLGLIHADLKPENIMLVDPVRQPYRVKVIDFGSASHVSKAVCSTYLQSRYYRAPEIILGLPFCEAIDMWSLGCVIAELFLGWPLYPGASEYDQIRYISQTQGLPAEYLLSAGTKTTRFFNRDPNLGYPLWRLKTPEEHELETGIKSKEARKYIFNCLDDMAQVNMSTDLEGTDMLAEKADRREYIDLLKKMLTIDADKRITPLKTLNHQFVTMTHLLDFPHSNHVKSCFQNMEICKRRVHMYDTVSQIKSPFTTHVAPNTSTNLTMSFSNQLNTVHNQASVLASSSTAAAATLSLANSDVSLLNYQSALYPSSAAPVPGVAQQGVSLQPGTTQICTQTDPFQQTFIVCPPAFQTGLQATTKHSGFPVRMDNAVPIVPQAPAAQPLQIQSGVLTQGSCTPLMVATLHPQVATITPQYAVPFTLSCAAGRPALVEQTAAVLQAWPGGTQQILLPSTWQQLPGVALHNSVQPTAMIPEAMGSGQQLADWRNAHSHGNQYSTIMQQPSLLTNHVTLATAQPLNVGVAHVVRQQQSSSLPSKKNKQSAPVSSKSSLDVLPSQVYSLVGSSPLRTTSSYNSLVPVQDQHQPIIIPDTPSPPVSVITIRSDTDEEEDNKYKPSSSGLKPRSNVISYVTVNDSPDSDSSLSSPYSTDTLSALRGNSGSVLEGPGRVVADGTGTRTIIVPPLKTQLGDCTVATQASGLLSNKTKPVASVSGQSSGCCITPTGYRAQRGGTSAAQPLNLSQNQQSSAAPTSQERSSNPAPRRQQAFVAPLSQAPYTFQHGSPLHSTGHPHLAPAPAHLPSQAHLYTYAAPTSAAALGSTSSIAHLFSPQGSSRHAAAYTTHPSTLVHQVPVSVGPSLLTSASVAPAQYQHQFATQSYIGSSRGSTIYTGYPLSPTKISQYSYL
Chain of Glycogen synthase kinase-3 beta (Homo sapiens) (P49841 whole entry, looked up): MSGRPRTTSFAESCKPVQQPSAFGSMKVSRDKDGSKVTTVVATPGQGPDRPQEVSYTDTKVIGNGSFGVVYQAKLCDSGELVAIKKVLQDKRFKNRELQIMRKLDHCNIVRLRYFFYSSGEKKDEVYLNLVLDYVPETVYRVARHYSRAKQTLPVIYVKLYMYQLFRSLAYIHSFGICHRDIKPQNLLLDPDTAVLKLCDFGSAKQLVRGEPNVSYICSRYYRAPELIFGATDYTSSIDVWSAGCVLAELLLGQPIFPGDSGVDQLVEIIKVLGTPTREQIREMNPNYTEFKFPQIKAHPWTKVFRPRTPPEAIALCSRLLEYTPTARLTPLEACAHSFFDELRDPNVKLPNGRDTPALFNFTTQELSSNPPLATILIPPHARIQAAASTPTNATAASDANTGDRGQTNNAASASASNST
Chain of Mitogen-activated protein kinase 1 (Homo sapiens) (P28482 whole entry): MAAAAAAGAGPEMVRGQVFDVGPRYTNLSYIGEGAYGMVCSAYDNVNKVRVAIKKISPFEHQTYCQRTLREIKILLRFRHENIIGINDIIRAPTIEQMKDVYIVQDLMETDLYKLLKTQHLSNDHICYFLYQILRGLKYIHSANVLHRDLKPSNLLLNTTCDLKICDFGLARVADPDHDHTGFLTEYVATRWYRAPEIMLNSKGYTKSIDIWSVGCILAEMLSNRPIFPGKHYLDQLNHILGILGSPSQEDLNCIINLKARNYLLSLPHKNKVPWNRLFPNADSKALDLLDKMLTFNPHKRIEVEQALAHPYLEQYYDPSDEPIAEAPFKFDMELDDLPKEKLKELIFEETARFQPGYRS

Compound `CCn1c(-c2nonc2N)nc2cncc(C(=O)NCCNC)c21` has an inhibition [1] of 9.74%, an inhibition [2] of 20.8% and an inhibition [3] of 72.4%. For the same compound, the inhibition [4] was 9.71%, the inhibition [5] was 54.7% and the inhibition [6] was 7.99%. It also gave an inhibition [7] of 37.2%, an inhibition [8] of 10.2% and an inhibition [9] of 49.7%. For the same compound, the inhibition [10] was 6.83%, the inhibition [11] was 42.3% and the inhibition [12] was 0.25%. The inhibition [13] was 10.2%, the inhibition [14] was -0.44% and the inhibition [15] was 3.11%. For the same compound, the inhibition [16] was 4.59%, the inhibition [17] was 4.73% and the inhibition [18] was 6.91%. For the same compound, the inhibition [19] was 6.64% and the inhibition [20] was 6.22%.

In the case of `COc1ccc(-c2nn3ncccc3c2-c2ccnc(Nc3ccc(F)c(F)c3)n2)cc1`, the inhibition [1] is reported as 3.23%, the inhibition [2] is reported as 2.77% and the inhibition [3] is reported as 4.84%. It also gave an inhibition [4] of -0.82%, an inhibition [5] of 1.01% and an inhibition [6] of 2.83%. It also gave an inhibition [7] of 3.6%, an inhibition [8] of 3.2% and an inhibition [9] of 4.32%. It also gave an inhibition [10] of 3.16%, an inhibition [11] of 5% and an inhibition [12] of 3.8%. For the same compound, the inhibition [13] was 4.38%, the inhibition [14] was 1.49% and the inhibition [15] was 1.58%. For the same compound, the inhibition [16] was 7.25%, the inhibition [17] was 23.9% and the inhibition [18] was 4.91%. The inhibition [19] was 5.09% and the inhibition [20] was 3.11%.

`CNC(=O)c1ncccc1Nc1nc(Nc2cc3c(cc2OC)CCCN3C(=O)CN(C)C)nc2[nH]ccc12` showed an inhibition [1] of 4.34%, an inhibition [2] of 3.21% and an inhibition [3] of 12.5%. The inhibition [4] was 0.36%, the inhibition [5] was 8.48% and the inhibition [6] was 3.42%. The inhibition [7] was 8.03%, the inhibition [8] was 7.2% and the inhibition [9] was 15.6%. The inhibition [10] was 6.12%, the inhibition [11] was 14.6% and the inhibition [12] was 3.08%. The inhibition [13] was 22.2%, the inhibition [14] was 3.67% and the inhibition [15] was 13.5%. The inhibition [16] was 3.07%, the inhibition [17] was 9.19% and the inhibition [18] was 3.01%. It also gave an inhibition [19] of 6.21% and an inhibition [20] of 2.44%.

For `CS(=O)(=O)Nc1ccc(-c2ccc3c(NC(=O)C4CC4)n[nH]c3c2)cc1`, the inhibition [1] was 4.08%, the inhibition [2] was 1.29% and the inhibition [3] was 6.04%. The inhibition [4] was -0.26%, the inhibition [5] was 2.94% and the inhibition [6] was 2.37%. For the same compound, the inhibition [7] was 2.73%, the inhibition [8] was 2.08% and the inhibition [9] was 7.33%. For the same compound, the inhibition [10] was 1.51%, the inhibition [11] was 5.37% and the inhibition [12] was -0.91%. The inhibition [13] was 5.67%, the inhibition [14] was 0.27% and the inhibition [15] was 5.43%. The inhibition [16] was 2.01%, the inhibition [17] was 3.22% and the inhibition [18] was 4.95%. It also gave an inhibition [19] of 1.75% and an inhibition [20] of 2.3%.

In the case of `FC(F)(F)CNc1nccc(-c2cnn3ncccc23)n1`, the inhibition [1] is reported as 2.91%, the inhibition [2] is reported as 14.6% and the inhibition [3] is reported as 60.1%. It also gave an inhibition [4] of 16.1%, an inhibition [5] of 59% and an inhibition [6] of 2.04%. For the same compound, the inhibition [7] was 14.3%, the inhibition [8] was 3.64% and the inhibition [9] was 7.01%. The inhibition [10] was 2.33%, the inhibition [11] was 6.02% and the inhibition [12] was 0.25%. The inhibition [13] was 10.2%, the inhibition [14] was -0.95% and the inhibition [15] was 3.01%. The inhibition [16] was 2.29%, the inhibition [17] was 4.42% and the inhibition [18] was 3.24%. For the same compound, the inhibition [19] was 5.24% and the inhibition [20] was 1.95%.

`c1cnn2ncc(-c3ccnc(NCCCN4CCOCC4)n3)c2c1` gave an inhibition [1] of 0.72%, an inhibition [2] of 6.3% and an inhibition [3] of 33.9%. It also gave an inhibition [4] of 6.84%, an inhibition [5] of 40.3% and an inhibition [6] of 1.99%. It also gave an inhibition [7] of 5.39%, an inhibition [8] of 2.46% and an inhibition [9] of 13.1%. For the same compound, the inhibition [10] was 1.44%, the inhibition [11] was 13% and the inhibition [12] was -1.15%. For the same compound, the inhibition [13] was 6.02%, the inhibition [14] was -0.89% and the inhibition [15] was 3.35%. It also gave an inhibition [16] of 3.34%, an inhibition [17] of 5.01% and an inhibition [18] of 2.95%. For the same compound, the inhibition [19] was 4.35% and the inhibition [20] was 2.48%.

With `COC(=O)Nc1nc2ccc(Oc3ccc(NC(=O)Nc4cc(C(F)(F)F)ccc4F)cc3)cc2s1` the inhibition [1] was 0.05%, the inhibition [2] was 0.96% and the inhibition [3] was 2.5%. It also gave an inhibition [4] of 1.09%, an inhibition [5] of 2.02% and an inhibition [6] of -0.29%. The inhibition [7] was 0.21%, the inhibition [8] was 0.71% and the inhibition [9] was 4.01%. It also gave an inhibition [10] of -0.46%, an inhibition [11] of 5.68% and an inhibition [12] of -1.19%. The inhibition [13] was 0.81%, the inhibition [14] was 6.92% and the inhibition [15] was 33.5%. For the same compound, the inhibition [16] was -0.14%, the inhibition [17] was 3.25% and the inhibition [18] was -1.09%. For the same compound, the inhibition [19] was 0.7% and the inhibition [20] was 0.14%.

`O=C1Nc2ccccc2/C1=C1\CCc2cc(O)ccc21` gave an inhibition [1] of 3.11%, an inhibition [2] of 7.28% and an inhibition [3] of 34%. It also gave an inhibition [4] of 2.1%, an inhibition [5] of 17.7% and an inhibition [6] of 5.9%. It also gave an inhibition [7] of 24.7%, an inhibition [8] of 3.11% and an inhibition [9] of 10.5%. The inhibition [10] was 1.77%, the inhibition [11] was 7.64% and the inhibition [12] was -1.14%. For the same compound, the inhibition [13] was 7.57%, the inhibition [14] was 0.76% and the inhibition [15] was 10.8%. It also gave an inhibition [16] of 5.71%, an inhibition [17] of 9.88% and an inhibition [18] of 5.77%. The inhibition [19] was 6.56% and the inhibition [20] was 5.82%.

Compound `O=C(O[C@H]1CN[C@H](C#Cc2cc3ncnc(Nc4ccc5c(cnn5Cc5ccccc5)c4)c3s2)C1)N1CCOCC1` has an inhibition [1] of -0.49%, an inhibition [2] of -4.04% and an inhibition [3] of -3.74%. The inhibition [4] was -1.09%, the inhibition [5] was -0.85% and the inhibition [6] was -0.74%. It also gave an inhibition [7] of -3.59%, an inhibition [8] of 1.95% and an inhibition [9] of 3.19%. For the same compound, the inhibition [10] was 1.44%, the inhibition [11] was 3.77% and the inhibition [12] was -3.77%. The inhibition [13] was -1.24%, the inhibition [14] was -1.27% and the inhibition [15] was -0.32%. It also gave an inhibition [16] of 0.01%, an inhibition [17] of 0.13% and an inhibition [18] of 0.84%. The inhibition [19] was -0.13% and the inhibition [20] was -0.77%.
